# Measured values published in PubChem BioAssay (Tox21).
# Records with an inconclusive call do not appear. A call without a number means that no potency is given here. Values without a mark were called inactive. The source made the active and inactive calls. Calls come from the whole dose curve; as a rule, active = well fitted cell-killing curve with a large enough effect in the repeat runs; inconclusive = weak or mixed curves, or effect the other way; inactive = flat fitted curve, though single readings scatter.
# Experiment: cAMP Responsive Elements (CRE) small molecule agonists, cell-based qHTS assay: qHTS cell viability counter screen (AID 2060914);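 note: viability read after 3 h of compound exposure; nearly all actives have a fitted effect of over 50% in size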
# Procedure, shortened: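 CRE-bla HEK 293T cells, plated 18 h at 37 °C, were exposed to compounds for 3 h at 37 °C/5% CO2. Viability was then measured in the same wells by CellTiter-Glo luminescence after 30 min at room temperature.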
# Potency is the fitted concentration of half-maximal effect.
SMILES,Potency,"activity change, negative = cytotoxicity"
CCc1ccc(C(c2ccc(CC)cc2)C(Cl)Cl)cc1,inactive,
CCN(CC)C(=O)c1cc(S(=O)(=O)Cc2ccccc2)c(N2CCC(c3ccccc3)CC2)cc1N(CC)CCN(C)C,inactive,
CC(CN1c2ccccc2Sc2ccccc21)N(C)C (stereo not drawn),inactive,
COc1cc(C(=O)NC2CCN(C)CC2)ccc1Nc1ncc2c(n1)N(C1CCCC1)CC(F)(F)C(=O)N2C,inactive,
CC(C)C[P+](C)(CC(C)C)CC(C)C,inactive,
CCN(Cc1cccc(S(=O)(=O)O)c1)c1ccc(C(=C2C=CC(=[N+](CC)Cc3cccc(S(=O)(=O)O)c3)C=C2)c2ccccc2S(=O)(=O)[O-])cc1,38.7 µM (active),
CCN(CC)CCOc1ccc(/C(=C(\Cl)c2ccccc2)c2ccccc2)cc1,inactive,
Cc1ccc(C)c(OCCCC(C)(C)C(=O)O)c1,inactive,
N#[N+]c1ccc2c(S(=O)(=O)[O-])cccc2c1O,inactive,
C=CC(C)(CCC=C(C)C)OC(=O)c1ccccc1 (stereo not drawn),inactive,
C=CC(=O)NCOCC(C)C,inactive,
C[C@]12CC[C@@H]3c4ccc(O)cc4CC[C@H]3[C@@H]1CC[C@H]2O,inactive,
CC(C)(C)CC(C)(C)c1ccc(OCCO)cc1,inactive,
Clc1cccnc1,inactive,
O=C(O)c1ccccc1Nc1cc(Cl)ccc1C(=O)O,,0.206% [at 18.9 µM]
Cc1cc(-c2ccc(N=Nc3cc(S(=O)(=O)O)c4ccccc4c3N)c(C)c2)ccc1N=Nc1cc(S(=O)(=O)O)c2ccccc2c1N,inactive,
C=C(C)c1cccc(C(=C)C)c1,inactive,
O=S(=O)(O)CCS,inactive,
